Assay results published in ChEMBL document CHEMBL3988442, “University of Dundee, Small-Polar-MMV Screening Library” (2021).

The compounds below were run against T1, Aspartate--tRNA(Asp/Asn) ligase (Mycobacterium tuberculosis (strain ATCC 25618 / H37Rv)) (UniProt P9WFW3) (assay: Assay for Asp RNA synthetase-1 from Mycobacterium tuberculosis). Settings: 30 µM.
T1 sequence (whole entry): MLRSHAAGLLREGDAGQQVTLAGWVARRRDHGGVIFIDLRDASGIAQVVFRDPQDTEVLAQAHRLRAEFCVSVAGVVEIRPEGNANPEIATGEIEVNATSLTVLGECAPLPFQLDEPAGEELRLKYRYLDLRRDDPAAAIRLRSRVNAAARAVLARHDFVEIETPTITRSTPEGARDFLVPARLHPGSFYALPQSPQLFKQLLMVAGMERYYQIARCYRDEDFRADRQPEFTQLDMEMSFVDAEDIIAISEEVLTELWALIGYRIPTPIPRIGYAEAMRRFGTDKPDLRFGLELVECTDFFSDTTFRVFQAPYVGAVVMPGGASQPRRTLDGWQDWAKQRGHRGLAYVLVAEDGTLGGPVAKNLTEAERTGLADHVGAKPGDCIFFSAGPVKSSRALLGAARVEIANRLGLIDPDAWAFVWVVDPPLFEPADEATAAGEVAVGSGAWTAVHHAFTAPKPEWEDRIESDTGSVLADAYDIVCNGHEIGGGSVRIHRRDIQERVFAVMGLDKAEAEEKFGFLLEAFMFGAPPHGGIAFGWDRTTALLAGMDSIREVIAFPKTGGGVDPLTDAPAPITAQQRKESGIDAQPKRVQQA
Format: functional
Parameters: scale not given: in the data most compounds retested in dose-response had high values

SMILES | Percent Effect
CN(C)CCNC(=O)c1cc(-c2cnc(N3CCCC3)nc2)cn1C | -0.309%
CC(C)c1n[nH]c(C2CN(C(=O)c3cccc4cn[nH]c34)CCO2)n1 (centres undefined) | 7.47%
CCSCCC(=O)NS(=O)(=O)c1ccc2c(c1)OCCO2 | -0.722%
Cc1sc(NC(=O)CN(C)S(C)(=O)=O)c(C#N)c1C | 1.76%
O=C(Cn1nc2c(cc1=O)CCCC2)N[C@@H](Cc1ccccc1)C(=O)O | 0.174%
O=C(c1cccc(CNCC2CNc3ccnn3C2)c1)N1CCCC1 (centres undefined) | -1.15%
CC(C)c1cc(NC(=O)CN2CCC(N3CCCCC3)CC2)on1 | 0.301%
COc1ncc(NC(=O)Nc2cc(C)ccc2OC)cn1 | 1.65%
O=C(NCc1cccs1)[C@H]1CC[C@@H]2[C@@H](CCN2c2ncccn2)O1 | 3.22%
CNc1cc(C2CCCN2Cc2ccccc2OCC(=O)O)ccn1 (centres undefined) | 5.46%
O=C1N(c2cccc(Cl)c2)Cc2nc(=O)n(Cc3cccc(F)c3)n21 | 6.56%
O=S1(=O)COCCN1Cc1ccc(Cl)c(F)c1 | 2.49%
CC(CNC(=O)Nc1cn[nH]c1)N1CCc2ccccc2C1 (centres undefined) | -0.721%
Cn1cnnc1C1CCCN(C(=O)NCCNc2ccccn2)C1 (centres undefined) | -6.46%
COc1ccc(Br)c(C(=O)N2CCC(c3n[nH]c(C4CC4)n3)CC2)c1 | 0.422%
CC(=O)Nc1cccc(C(=O)Nc2cnc3n2CCCC3)c1 | 2.26%
CCOc1ccnc(N2CCN(C(=O)c3cccc(C#N)c3)CC2)n1 | -3.26%
CC(=O)N1CCN(C(=O)CCOc2ccc(C(C)C)cc2)CC1 | -2.21%
O=C(c1ccc[nH]1)N1C[C@H]2CC[C@@H]1CN(c1ncccn1)C2 | -4.31%
